Screens deposited in PubChem BioAssay by several laboratories.
BioA inh = M. tuberculosis BioA enzyme inhibitors, primary screen, biochemical, plate reader, single point, HTS; 7,8-diaminopelargonic acid synthase BioA (Mycobacterium tuberculosis); purified M. tuberculosis BioA enzyme; inhibition, % at 9.99 µM; 360,000 compounds, 0.096% hits; AID 602481, 2012; in the data active = inhibition above about 40%
FBA Mtb inh = Mtb FBA enzyme inhibitors, primary screen, biochemical, fluorescence, strain H37Rv | Fructose-bisphosphate aldolase (Mycobacterium tuberculosis (strain ATCC 25618 / H37Rv)), … | 360,000 compounds, 2.3% hits | inhibition, % at 1 µM | purified M. tuberculosis FBA, fluorescence read-out; in the data active = inhibition above about 27%
Rv3671c inh = Rv3671c serine protease inhibitors, primary screen, biochemical, fluorescence polarization, M. tuberculosis H37Rv | P9WHR9 | inhibition, % at 5.96 µM | AID 2606, 2010 | 320,000 compounds, 0.048% hits; in the data active = inhibition above about 38%;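 note: extracellular domain of Rv3671c used as enzyme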
Target sequence (P9WHR9 whole entry, looked up, the tested form may be a part): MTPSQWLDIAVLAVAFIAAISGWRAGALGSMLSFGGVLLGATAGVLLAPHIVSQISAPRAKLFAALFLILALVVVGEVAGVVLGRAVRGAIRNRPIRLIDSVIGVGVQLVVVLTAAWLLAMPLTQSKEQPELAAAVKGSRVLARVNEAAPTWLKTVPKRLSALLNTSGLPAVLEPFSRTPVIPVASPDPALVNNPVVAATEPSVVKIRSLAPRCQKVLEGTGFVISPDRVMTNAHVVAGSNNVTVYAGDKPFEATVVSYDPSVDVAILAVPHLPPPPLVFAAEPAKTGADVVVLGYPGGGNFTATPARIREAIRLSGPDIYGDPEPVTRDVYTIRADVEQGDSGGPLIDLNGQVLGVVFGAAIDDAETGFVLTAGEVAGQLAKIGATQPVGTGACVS
FadD28 binding = inhibitors of FadD28 bisubstrate probe binding, primary screen, biochemical, fluorescence polarization, single point. inhibition, % at 12.5 µM. 360,000 compounds, 0.22% hits. AID 588549, 2011; in the data active = inhibition above about 8.5%, passing the limit was not always enough
GDH-TPI counter = GDH-TPI coupling enzyme inhibitors, primary screen, artefact control for M. tuberculosis FBA inhibitor project, biochemical, absorbance, full deck | GDH-TPI coupled enzyme counterscreen, NADH absorbance | inhibition, % at 4.8 µM | 360,000 compounds, 1.2% hits | AID 588335, 2011; in the data active = inhibition above about 30%
Hits are given with their value; 0 = inactive; - = not tested or not shown; + = active, no number. Sampled rows, rich in hits. Any-hit rate of the full collection: about 3%.

SMILES	BioA inh	FBA Mtb inh	Rv3671c inh	FadD28 binding	GDH-TPI counter
C[C@H]1CN([C@@H](C)CO)C(=O)c2cc(C#CCN(C)C)cnc2O[C@@H]1CN(C)S(C)(=O)=O	0	-	-	-	-
CCCCCCCCCCCCCCC(O)C[N+](C)(CCO)CCO (stereo unspecified)	-	0	-	17	0
COC(=O)N/N=C/c1ccc(-c2ccc(C)c(Cl)c2)o1	0	0	0	0	0
C[C@@H]1CN([C@H](C)CO)C(=O)c2cc(N(C)C)ccc2O[C@@H](C)CCCCO[C@@H]1CN(C)C(=O)NC1CCCCC1	0	-	-	-	-
CC(C)Oc1cccc(C(=O)NC(=S)Nc2ccc(N3CCN(C)CC3)cc2)c1	0	85	0	0	0
COc1ccc2nc3oc(C(=O)N4CCN(c5ccccc5F)CC4)cc3cc2c1	0	0	0	0	0
C[C@@H]1CN([C@@H](C)CO)S(=O)(=O)c2ccc(C#C[C@@H](C)O)cc2O[C@H]1CN(C)C(=O)C1CC1	0	-	-	-	-
COc1cc(/C=N/NC(=O)c2nnn(-c3nonc3N)c2C(C)C)ccc1O	0	0	0	0	32
CCOC(=O)Nc1ccc2c(COC(=O)C(NS(=O)(=O)c3ccc(Cl)cc3)C(C)O)cc(=O)oc2c1 (stereo unspecified)	0	+	0	0	0
O=C(C[C@H]1CC[C@H]2[C@@H](COC[C@H](O)CN2Cc2nccs2)O1)NCc1ccccc1Cl	0	-	-	-	-
O=C(NCC1CCCO1)c1onc(CSc2ccccc2)c1C(=O)O (stereo unspecified)	0	0	0	0	0
COc1cc2nc(N3CCN(C(=O)OCc4ccccc4)[C@H](C(=O)NC(C)(C)C)C3)nc(N)c2cc1OC	0	89	0	0	0
Cc1ccc(-c2nc(C#N)c(N3CCCCC3)o2)cc1	0	137	0	0	0
Cc1ccccc1-c1ccc([C@@H]2[C@@H](CO)N3CCCCN(S(=O)(=O)c4ccc(F)cc4)C[C@@H]23)cc1	0	-	-	-	-
C=CCOC(=O)c1cc(-c2ccc(/C=C3\C(=O)NC(=O)C(C#N)=C3C)o2)ccc1Cl	0	0	-	20	34
O=C(c1ccncc1)c1ccc(NS(=O)(=O)c2ccc(Br)s2)cc1	0	0	0	0	38.5
O=C1C(Oc2ccccc2)C(c2ccc3c(c2)OCO3)N1CCc1ccc(F)cc1 (stereo unspecified)	0	0	0	0	33.3
COc1cc(/C=C2\SC(N3CCCCC3)=NC2=O)cc(OC)c1OC	-	0	0	0	32.6
CCCc1c(C(=O)N/N=C/C(C)=C/c2ccccc2)nnn1-c1nonc1N	0	0	0	0	0
CCCNC(=O)N1C[C@@H](C)[C@H](OC)CN(C)C(=O)c2cc(NS(=O)(=O)CC)ccc2OC[C@@H]1C	0	-	-	-	-
COc1ccc(C(=O)N(CN2CCCC2=O)c2nccs2)cc1OC	-	0	0	0	46
CO[C@H]1CN(C)C(=O)c2ccc(NS(=O)(=O)c3ccc(Cl)cc3)cc2OC[C@@H](C)N(C)C[C@@H]1C	0	-	-	-	-
COC(=O)C1=C(C)N(C)C(C)=C(C(=O)OC)C1c1ccsc1	0	0	0	0	0
CC(C)(C)N/N=C/c1cc(Cl)cc([N+](=O)[O-])c1O	-	0	0	0	0
COC(=O)[C@]1(Cc2ccccc2)N[C@H](CN(C)S(=O)(=O)c2ccc(-c3ccccc3)cc2)[C@@H]2C(=O)N(C)C(=O)[C@@H]21	0	0	0	11	0
SMILES	BioA inh	FBA Mtb inh	Rv3671c inh	FadD28 binding	GDH-TPI counter
CC(=O)N1CCN(C2=NC(=O)/C(=C/c3ccc(OS(=O)(=O)c4ccccc4)cc3)S2)CC1	-	0	0	0	31.5
Cc1ccccc1NC(=O)NC1CCS(=O)(=O)C1 (stereo unspecified)	0	0	0	0	0
COc1ccc(CCNC(=O)c2cc3c(=O)n4ccccc4nc3n(CC3CCCO3)c2=N)cc1OC (stereo unspecified)	0	0	0	0	0
O=C(NCCc1nc2ccccc2[nH]1)/C(=C/c1ccco1)NC(=O)c1ccc(Br)o1	0	0	0	0	33
CCOc1ccc(/C=C/c2nc(C#N)c(NCCCN(C)C)o2)cc1	0	0	0	0	36
CN(CC(=O)Nc1ccc(F)cc1)C(=O)CSc1nncs1	0	0	0	0	0
CC(C)NC(=O)N(C)C[C@@H]1Oc2cc(-c3ccncc3)ccc2S(=O)(=O)N([C@H](C)CO)C[C@@H]1C	0	-	-	-	-
Cc1cc(=O)oc2c(C)c(OC(C)C(=O)NCCCN3CCOCC3)ccc12 (stereo unspecified)	0	0	0	0	0
Cc1nc(NS(=O)(=O)c2ccccc2)sc1C(=O)N/N=C/c1ccccc1	0	0	0	0	47
COc1ccc2sc3cccc(NCCN(C)C)c3c(=O)c2c1	-	0	-	0	-
CCCNC(=O)C[C@H]1C[C@H]2c3cc(NC(=O)CC4CC4)ccc3O[C@H]2[C@@H](CO)O1	0	-	-	-	-
CN(C)c1ccc(/C=[N+](\[O-])C2N(c3ccccc3)C(=S)SC2(C)C)cc1 (stereo unspecified)	0	0	0	0	33.3
C[C@H]1CN([C@@H](C)CO)S(=O)(=O)c2ccc(C#CC3CCCC3)cc2O[C@@H]1CN(C)C(=O)Cc1ccncc1	0	-	-	-	-
C[C@H]1CN([C@@H](C)CO)C(=O)c2cc(C#CCC3CCCC3)cnc2O[C@H]1CN(C)C(=O)CN(C)C	0	-	-	-	-
COc1ccc(C2=CC3=C(Br)C(=O)C(C)(OC(=O)c4cccs4)C(=O)C3=CO2)cc1 (stereo unspecified)	0	0	0	16	0
C/C(=N\N=C1\NC(=O)CC(C(=O)O)S1)c1cccs1 (stereo unspecified)	0	0	0	0	0
Cc1c(OC(C(=O)O)c2ccccc2)ccc2c1oc(=O)c1ccccc12 (stereo unspecified)	0	139	0	0	0
COc1ccc(S(=O)(=O)N(C)C[C@H]2OCCCC[C@H](C)Oc3ccc(NS(=O)(=O)c4cn(C)cn4)cc3C(=O)N([C@H](C)CO)C[C@H]2C)cc1	0	-	-	-	-
CCCCC(NC(=O)COc1cc2c(c3oc(=O)cc(C)c13)CCC(C)(C)O2)C(=O)O (stereo unspecified)	0	+	0	0	0
O=c1c2ccccc2nc(/C=C/c2ccc3c(c2)OCO3)n1CCCO	-	0	-	0	0
CN(C)C(=O)c1cccc(-c2ccc3c(c2)[C@H]2[C@H](CCN2Cc2nccs2)[C@H](CO)N3)c1	0	-	-	-	-
COC(=O)C[C@@H]1CC[C@H](NC(=O)Nc2ccc(C(F)(F)F)cc2)[C@H](CO)O1	0	-	-	-	-
COc1ccc(C(=O)/C=C/c2ccc(O)cc2)c2c1CC(O)C(C)(C)O2 (stereo unspecified)	0	0	0	0	33
COCC#Cc1ccc2c(c1)O[C@H](CN(C)C(=O)C1CC1)[C@H](C)CN([C@H](C)CO)S2(=O)=O	0	-	-	-	-
CSc1nc2nccc(/C=C\c3ccccc3)n2n1	0	0	0	0	31
COc1ccc(NC(=O)N(C)C[C@@H]2Oc3ccc(NS(C)(=O)=O)cc3CC(=O)N([C@@H](C)CO)C[C@@H]2C)cc1	0	-	-	-	-
Cc1sc(=NC(=O)c2ccco2)n(C)c1-c1ccccc1	-	0	0	0	39
